Compound activity as filed in PubChem.
Rows were chosen to be rich in hits. Some 17% of all compounds tested hit in one or more screens of this group.
ATXN2 expr inh – reduces ATXN2 reporter expression in HEK-293 cells; Potency, µM (top dose mostly 57 µM), without a hit: at the highest dose activity change, negative = inhibition, actives largely listed as inhibitors; 0.72% of 360,000 active; HEK-293 ATXN2-luciferase reporter, luminescence, 24 h; also: % is scaled to controls: 0 for no effect and ±100 for the full control effect; nearly all actives have a fitted effect of over 55% in size
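qHTS (up to 57 uM final) was run with 24 h compound exposure of reporter cells at 37 °C. Each well was multiplexed: SteadyGlo luminescence measured ATXN2-luciferase expression after a fluorogenic Gly-Phe-AFC viability readout (25 uM final).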
DT40 TDP1 CPT – DT40-hTDP1 cell growth loss with CPT | chicken DT40 Tdp1-/-;hTDP1 cells + 20 nM CPT, ATP luminescence, 48 h | Potency, µM (doses to about 46.2 µM), inactives show at the top dose activity change, negative = growth inhibition, hits mostly inhibitors | 12% of 420,000 active; also: % is scaled to controls: 0 for no effect and ±100 for the full control effect; nearly all actives have a fitted effect of over 55% in size
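Cell growth measured by CellTiter-Glo luminescence after a minimum 48 h, 37 C compound exposure with 20 nM CPT in Tdp1-knockout DT40 cells stably expressing hTDP1, seeded 400/well; qHTS titration format.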
S2 tox – reduces viability in counter-screen for ATXN expression inhibitors | S2 cells (HEK-293 line with an ATXN2-luciferase reporter) viability, CellTiter-Fluor protease fluorescence, 24 h | Potency, µM (doses to about 56.7 µM), hits mostly cytotoxic | 0.49% of 400,000 active; also: nearly all actives have a fitted effect of over 40% in size
TGFb inhibitor – inhibitors of TGF-b signaling. HepG2 CAGA-GFP TGF-b/SMAD3 reporter, GFP fluorescence, 18 h; TGF-beta stimulated, 500 pg/mL final. Potency, µM (series often up to 46.1 µM), for the others: at the highest dose activity, negative = inhibition, actives largely listed as inhibitors. 1.2% of 410,000 active; also: % is scaled to controls: 0 for no effect and ±100 for the full control effect; nearly all actives have a fitted effect of over 65% in size
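Per well, imaged GFP fluorescence of HEPG2 CAGA-GFP cells gives the signal; cells get compound, then TGF-beta (500 pg/mL final), 18 h at 37 degrees C; %Activity versus -TGF-beta and +DMSO controls.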
HepG2 viability – HepG2 cytotoxicity, counter-screen for TGF-b inhibitors | HepG2 CAGA-GFP viability, ATP luminescence, 18 h | Potency, µM (series often up to 46.1 µM), inactives show at the highest dose activity change, negative = cytotoxicity, hits mostly cytotoxic | 0.76% of 410,000 active
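CellTiter-Glo luminescence gave cytotoxicity after 18 hours at 37 degrees C. The cells were HepG2 CAGA-GFP in 1% FBS DMEM, stimulated with 500 pg/mL TGF-beta after compound addition. %Activity was normalised to no-cell wells (complete cell-killing) and DMSO (no toxicity), and curves were fitted and classified.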
DT40 TDP1 no CPT – qHTS for Inhibitors of human tyrosyl-DNA phosphodiesterase 1 (TDP1): qHTS in cells in absence of CPT; 15% of 420,000 active; DT40 Tdp1-/- hTDP1 cells, no CPT, ATP luminescence, 48 h; Potency, µM (series often up to 46.2 µM), inactives show at the highest dose activity change, negative = growth inhibition, usual class: inhibitors; AID 686978, 2013; also: % is scaled to controls: 0 for no effect and ±100 for the full control effect; nearly all actives have a fitted effect of over 55% in size
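Readout: luminescence from CellTiter-Glo after 30 min in the dark at RT. Cells: DT40 Tdp1-/- with stable hTDP1, 400/well. Exposure: compounds alone, ≥48 hr, 37 °C.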
* marks the source's active call; other numbers are inactive results; i = inactive; ? = inconclusive; . = not tested or not shown. Calls follow the shape of the dose curve; as a rule, active = well fitted curve in the direction sought with a large enough effect; inconclusive = small, poorly fitted or top-dose-only effect, or another doubt; inactive = no such curve, though single readings can be large; an effect the other way counts as inactive or inconclusive. Potency is read from the fitted curve at half-maximal effect.

SMILES	ATXN2 expr inh	DT40 TDP1 CPT	S2 tox	TGFb inhibitor	HepG2 viability	DT40 TDP1 no CPT
CC1CC(C)CN(C(=O)Nc2ccccc2F)C1 (centres undefined)	.	4%	i	-13%	-2%	-2%
CN1CCN(C(=O)/C=C/c2ccc([N+](=O)[O-])o2)CC1	.	9.2µM*	.	11µM*	-119%	15µM*
CCC(=O)N1CCc2cc(Br)cc(S(=O)(=O)NCCc3ccc(OC)c(OC)c3)c21	4%	10%	i	-3%	-12%	-21%
CCC(=O)Nc1cccc(C(=O)/C=C/c2cccs2)c1	.	?	?	?	-34%	21µM*
COc1cc2[nH]c3c(N4CCN(c5ccc(Cl)cc5)CC4)ncnc3c2cc1OC	-11%	18µM*	?	-10%	-36%	18µM*
N#Cc1ccccc1CSc1nnc(Cc2ccccc2)o1	42%	7%	i	-4%	-15%	-23%
COc1ccc(C2CC(c3c(O)cc(C)oc3=O)=NCCS2)c(OC)c1 (centres undefined)	111%	0.46µM*	?	?	-26%	0.021µM*
Cc1ccc(C(=O)c2cnc3cc4c(cc3c2S(=O)(=O)c2ccccc2)OCCO4)cc1	5%	18µM*	i	12%	-6%	23µM*
Cc1c(NS(=O)(=O)c2ccc3c(c2)OCCO3)cccc1-c1nc2cccnc2s1	-16%	?	i	?	-30%	12µM*
C#CCOc1nc(C)cc(C)c1S(=O)(=O)c1ccccc1C	-3%	4%	i	0%	-20%	-2%
Cc1nc2cc(NS(=O)(=O)c3ccccc3F)ccc2s1	7%	-29%	i	17%	0%	-15%
CCC(C)(C)n1nnnc1CN1CCC(NC(=O)c2ccc(Br)cc2)CC1	-17%	?	i	-16%	7%	21µM*
Cc1ccc(Oc2nnc(-c3ccc(C)cc3)c3ccccc23)cc1	11%	21µM*	i	0%	-2%	15µM*
O=C(c1ccc(-c2nnc(Nc3cccc(Cl)c3)c3ccccc23)cc1)N1C[C@H]2C[C@H](C1)c1cccc(=O)n1C2	?	?	i	0%	3%	16µM*
O=[N+]([O-])c1cccc(-c2nc(NCc3ccccc3)c3ccccc3n2)c1	-7%	?	i	-22%	-20%	?
CCOC(=O)CN1C(=O)N[C@@H](c2ccco2)C(C(C)=O)=C1C	8%	-5%	i	4%	-1%	-1%
CCOc1cc(NC(=O)c2ccco2)c(OCC)cc1NC(=O)CCc1ccccc1OC	-7%	9.2µM*	i	-35%	-11%	7.3µM*
CCN1CCN(C(=O)c2cc3c(s2)-c2c(C)cccc2OC3)CC1	22%	?	i	-3%	-29%	?
CC(c1ccco1)N(C(=O)C12CC3CC(CC(C)(C3)C1)C2)c1ccccn1 (centres undefined)	-1%	16µM*	i	0%	7%	21µM*
COc1cc(/C=C2/C(=O)ON=C2c2ccccc2)ccc1O	-14%	23µM*	?	?	-69%	18µM*
CCC(=O)N1CCCC(C)(C(=O)Nc2ccc3scnc3c2)C1 (centres undefined)	5%	?	i	-8%	1%	-8%
O=C(O)c1cc(=O)c2ccc(Cl)cc2[nH]1	.	15%	.	.	.	16%
CC(C)(C)OC(=O)N1CCC(c2cc(=O)n3[nH]c(-c4ccc(Cl)cc4)cc3n2)CC1	4%	21µM*	i	8%	-12%	23µM*
CCC(=O)c1ccc(OCC(O)CN2CCN(S(=O)(=O)N3CCCCC3)CC2)cc1 (centres undefined)	0%	?	i	-7%	-7%	?
OCCN1CCN(c2ncnc3c2sc2nc(N4CCOCC4)c4c(c23)CCC4)CC1	-29%	?	i	-17%	-61%	21µM*
SMILES	ATXN2 expr inh	DT40 TDP1 CPT	S2 tox	TGFb inhibitor	HepG2 viability	DT40 TDP1 no CPT
CNC(=O)CSc1cn(CC(=O)N2CCCCCC2)c2ccccc12	.	-16%	.	0%	-1%	-15%
O=C(c1ccc(CS(=O)Cc2ccc(Cl)cc2)o1)N1CCN(c2ccccc2)CC1 (centres undefined)	-21%	-15%	i	-20%	-24%	-22%
CCn1c(C)c(C)c2cc(C(=O)NC3CCCCCC3)ccc21	.	16µM*	i	-4%	-3%	21µM*
Cc1ccc(C)c(Cn2cnc3c(cnn3C(C)(C)C)c2=O)c1	1%	-113%	i	-2%	-7%	18µM*
CCS(=O)(=O)N1Cc2ccccc2CC1C(=O)Nc1nnc(SCc2c(Cl)cccc2Cl)s1 (centres undefined)	12%	?	i	?	-28%	?
CC(=O)OC1CC[C@@]2(C)C(CCC3C2CC(=O)[C@@]2(C)C3CC3CC(C)=CC(=O)C32)C1 (some centres undefined)	.	18µM*	i	-20%	-3%	15µM*
CCCCOc1ccc(C(=O)N(Cc2ccccc2)C2CCS(=O)(=O)C2)cc1 (centres undefined)	1%	?	?	5%	6%	?
Cn1cc(S(=O)(=O)c2cccc(Cl)c2)c(=O)c2cc(F)c(N3CCN(c4ccccc4)CC3)cc21	.	4%	.	0%	3%	-13%
COc1ccc(S(=O)(=O)N2CCCCCC2)cc1N(C)S(=O)(=O)c1ccccc1	-10%	?	i	-9%	-20%	23µM*
Cn1cc(C=C2C(=O)Nc3cccnc32)c2ccccc21	16%	.	.	.	.	.
CCOC(=O)c1c(NC(=O)CSc2nc3ccccc3[nH]2)sc2c1CC(C)(C)NC2(C)C	-8%	?	?	2%	-28%	?
COc1cc(/C=C2\C(=O)ON=C2c2ccccc2)cc(Cl)c1O	?	16µM*	?	1%	-1%	18µM*
O=C(Cc1cccc(NC(=O)C2CCCN(C(=O)C3CCC3)C2)c1)Nc1cccc(C(=O)N2CCCC2)c1 (centres undefined)	?	-25%	?	?	3%	-24%
Cc1nn(Cc2ccc(Cl)c(Cl)c2)c(C)c1NC(=O)c1noc2c1CCc1ccccc1-2	-25%	5.8µM*	i	?	-12%	5.8µM*
CS(=O)(=O)Nc1cccc(C2=NN(C(=O)c3ccco3)C(c3ccco3)C2)c1 (centres undefined)	-9%	16µM*	?	4%	-10%	?
